Source: PubChem BioAssay
TEAD-YAP block: TEAD-YAP interaction inhibition | inhibition, % at 9.12 µM | AID 1259422 | HEK-TIYL cells, TEAD-Gal4/YAP UAS-luciferase luminescence | 1.4% of 640,000 active; in the data active = inhibition above about 32%;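 also: 0% = median of test compound wells and 100% = reference inhibitor wells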
FBW7 activator: human FBW7 E3 ligase activation, primary screen; normalized activity (activation), % at 26.1 µM; AID 1259310; Q969H0; AlphaScreen FBW7–phospho-cyclin E peptide binding, activator screen; 0.13% of 650,000 active; in the data active = normalized activity above about 1.9%;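 also: purified mutant Fbw7 with reduced substrate affinity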
Target sequence (Q969H0 whole entry, looked up): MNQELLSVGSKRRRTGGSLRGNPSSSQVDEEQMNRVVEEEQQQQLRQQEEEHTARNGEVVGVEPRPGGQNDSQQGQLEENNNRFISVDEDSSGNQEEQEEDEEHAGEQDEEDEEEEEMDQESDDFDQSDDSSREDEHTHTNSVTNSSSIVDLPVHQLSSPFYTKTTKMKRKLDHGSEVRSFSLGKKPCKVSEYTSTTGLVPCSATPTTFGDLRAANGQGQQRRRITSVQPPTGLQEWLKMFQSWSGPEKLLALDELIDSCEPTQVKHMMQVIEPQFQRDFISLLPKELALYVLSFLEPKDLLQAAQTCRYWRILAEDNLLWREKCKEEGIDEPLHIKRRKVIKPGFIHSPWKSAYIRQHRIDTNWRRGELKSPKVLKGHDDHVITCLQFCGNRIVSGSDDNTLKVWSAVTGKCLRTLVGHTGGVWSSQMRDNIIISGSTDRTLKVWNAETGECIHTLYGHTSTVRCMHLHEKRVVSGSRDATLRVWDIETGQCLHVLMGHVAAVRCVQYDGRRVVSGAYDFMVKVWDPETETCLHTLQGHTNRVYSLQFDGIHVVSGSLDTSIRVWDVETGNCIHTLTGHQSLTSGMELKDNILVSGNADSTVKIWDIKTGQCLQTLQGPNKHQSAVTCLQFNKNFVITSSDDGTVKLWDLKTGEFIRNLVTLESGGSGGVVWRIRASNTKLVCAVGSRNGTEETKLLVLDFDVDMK
MITF inh: human MITF inhibition, primary screen; 0.91% of 650,000 active; inhibition, % at 2.6 µM; O75030; AlphaScreen MITF homodimerization, bead proximity signal; in the data active = inhibition above about 50%;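 also: 0% = vehicle wells with protein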
GPR151 activ: activates the human receptor GPR151. Q8TDV0. PathHunter beta-arrestin GPR151 cells, luminescence. activation, % at 11.2 µM. 1% of 650,000 active; in the data active = activation above about 4.9%;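 also: 0% = median of compound wells and 100% = cells with positive control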
GPR151 confirm: confirmation of human GPR151 activators; shares compounds with GPR151 activ; activation, % at 11.2 µM; GPR151 PathHunter beta-arrestin cells, luminescence, 90 min; % of EA-reagent control over plate median; AID 1508609; 6,700 tested, under 10 active;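 active = mean percent activation across replicates above the confirmation screen cutoff of 4.91%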
GPR119 counter: activates human GPR119 in a GPR151 counter-screen; shares compounds with GPR151 activ; GPR119 PathHunter beta-arrestin cells, luminescence, 90 min; 0 = compound-well median, 100 = enzyme-acceptor control; activation, % at 11.2 µM; 0.3% of 6,700 active; AID 1508611;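 active = mean percent activation in the counterscreen above 29.09%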;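 also: counterscreen on off-target GPR119 to flag nonselective hits from the GPR151 activator screen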
* marks the source's active call; other numbers are inactive results; x = no result given. Only some compounds are listed: those with a hit (about 3.5% of all), similar ones and a draw of the others.

SMILES	TEAD-YAP block	FBW7 activator	MITF inh	GPR151 activ	GPR151 confirm	GPR119 counter
O=C(Nc1ccc(Oc2ccccc2)cc1)Nc1cccc([N+](=O)[O-])c1	-8	1	23	7.0*	0	1
CCCCNC(=O)c1ccc2c(c1)NC(=O)C(CS(=O)(=O)Cc1cccc(C)c1)N2 (stereo not drawn)	1	0	1	-1	x	x
COc1c(C)cc(C(=O)C2CCCN(S(=O)(=O)c3c(C)nn(C)c3Cl)C2)cc1C (stereo not drawn)	0	0	-2	8.7*	0	-3
CC1=C(C(=O)Nc2cccc(C)n2)C(c2ccc(C)cc2)C2=C(CC(C)(C)CC2=O)N1 (stereo not drawn)	4	0	16	6.9*	1	9
O=c1c[n+]([O-])c2ccccc2n1OCc1ccc(Cl)cc1	3	0	6	1	x	x
COc1cccc(-c2noc(C3CCCN(C(=O)Cc4ccccc4)C3)n2)c1 (stereo not drawn)	19	0	6	-1	x	x
CCOc1ncccc1C(=O)N1CCN(c2ccc(C(F)(F)F)cc2[N+](=O)[O-])CC1	-18	0	10	-1	x	x
Cc1ccc(SCCC(=O)Nc2nc3c(s2)CCC3)cc1	8	0	8	-1	x	x
CCC1CN(CCNC(=O)Cn2ncc3ccccc32)Cc2cc(OC)ccc2O1 (stereo not drawn)	-1	1	-1	8.2*	1	12
O=S(=O)(NCC1CCCO1)c1ccc(-c2ccc(Cl)cc2)cc1 (stereo not drawn)	-1	0	19	7.4*	1	-1
CC1CCCN(C2(O)C(=O)Nc3c(C(F)(F)F)cccc32)C1 (stereo not drawn)	-12	0	-4	1	x	x
Cc1cc2nc3s/c(=C\c4cccc(OCc5c(F)cccc5Cl)c4)c(=O)n3c2cc1C	-5	0	-3	-2	x	x
O=c1c2ccccc2ncn1Cc1c(F)cccc1F	1	0	-2	4.9*	-1	-15
O=C(Cc1cc(=O)[nH][nH]1)N/N=C/C=C/c1ccccc1	7	0	27	5.3*	-1	6
Cc1cccc(NC(=O)Cc2c(F)cccc2Cl)n1	-51	0	1	5	x	x
COc1c2occc2c(OC)c2c(=O)cc(C(F)(F)C(F)(F)F)oc12	6	0	10	5.3*	0	5
CCOc1ccc(NC(=O)CC2Sc3ccc(C(F)(F)F)cc3NC2=O)c([N+](=O)[O-])c1 (stereo not drawn)	-2	0	9	5.0*	0	8
O=c1c2cnn(CCO)c2ncn1Cc1c(F)cccc1Cl	-1	0	-13	6.6*	0	5
Cc1ccnc(NC(=O)NC2CC(=O)N(c3ccccc3)C2)c1 (stereo not drawn)	-3	0	-1	6.1*	1	-8
CC(=O)N1CCc2cc(Br)cc(S(=O)(=O)Nc3noc4ccccc34)c21	-7	0	-17	19*	0	-15
O=C(CN1C(=O)S/C(=C\C=C\c2ccccc2)C1=O)N1CCCCC1	-2	0	4	-1	x	x
Cc1ccc(-c2cncc(-c3cc(Nc4ncccn4)nc(C)n3)c2)cc1	1	0	42	-1	x	x
Cc1ccc(NC(=O)c2cnc(N3CCN(c4ccccn4)CC3)c3ccccc23)cc1F	12	0	2	10*	-1	-14
CC1(C)CC(=O)c2cc(C(=O)Nn3cnnc3)c(=O)n(-c3ccccc3)c2C1	1	0	7	-2	x	x
COc1ccc2c(c1)-c1cc(Cl)ccc1S(=O)(=O)N2S(=O)(=O)c1ccc(C)cc1	2	0	5	0	x	x
SMILES	TEAD-YAP block	FBW7 activator	MITF inh	GPR151 activ	GPR151 confirm	GPR119 counter
O=C(Nc1ccc([N+](=O)[O-])cc1Cl)c1ccccc1Cl	-11	0	-18	8.1*	1	11
CC(=O)Nc1ccc(NC(=O)C/C(C)=N/NC(=O)C(=O)NCCO)cc1	-1	0	-1	5.8*	1	6
O=C(CNC(=O)c1cccnc1)N/N=C/c1ccc([N+](=O)[O-])o1	4	0	1	-2	x	x
Cn1c2c(c(=O)[nH]c1=O)C(c1ccc(F)cc1)C1=C(CC(C)(C)CC1=O)N2 (stereo not drawn)	11	0	24	0	x	x
Cc1ncc(CO)c(/C=N/Nc2ccc(C(F)(F)F)cc2[N+](=O)[O-])c1O	4	0	-10	1	x	x
Fc1ccccc1CN1CCN(C2CCN(Cc3ccccc3)CC2)CC1	-1	0	7	3	x	x
CC(C)c1nc2cccnc2n1C1CCN(C(=O)c2n[nH]c3c2CCC3)CC1	-13	0	17	10*	1	10
Cc1ccc(C)c(N2CCN(C(=O)CCc3nc(-c4ccccc4F)no3)CC2)c1	-3	0	-2	5.5*	1	9
COc1ccc(NC(=O)COc2ccc(Cl)cc2)cc1NC(=O)c1ccco1	6	0	-2	6.0*	0	-3
CCOC(=O)C1CCCN(Cc2ccccc2)C1 (stereo not drawn)	-8	0	6	-1	x	x
CN1CCOCCOCCOCCOCCOCC1	-5	0	0	6.3*	0	-7
COc1cccc(C2C3=C(CCCC3=O)Nc3nc(SC)nn32)c1OC (stereo not drawn)	16	0	8	0	x	x
CCOC(=O)Cc1c(C)nc2c(-c3ccccc3)c[nH]n2c1=O	8	0	4	7.5*	-1	-9
COc1ccc(CN2CCCC(CCC(=O)N(C)CCc3ccccn3)C2)c(F)c1 (stereo not drawn)	3	0	-11	0	x	x
COCCNC(=O)c1ccc(-c2ccccc2OC)nc1N(C)C	-14	0	-1	-1	x	x
O=C(Nc1ccc(NC(=O)c2sc3ccccc3c2Cl)cc1)c1cccs1	5	0	-5	0	x	x
CCN(CC)S(=O)(=O)c1ccc(N/N=C/c2ccc(O)cc2)nc1	2	0	22	5.7*	1	3
O=C(Nc1ccc(-n2cccn2)cc1)C1CCN(Cc2cccc3nonc23)CC1	-6	0	-4	0	x	x
COc1cccc(C=C2C(=O)NC(=O)NC2=O)c1OCc1ccccc1Cl	0	0	5	3	x	x
Cc1ccc(C(=O)Nc2ccc([N+](=O)[O-])cc2)c(Cl)c1	-44	0	8	15*	1	6
c1ccc2c(c1)OC[C@H](c1nc3ccc(-c4ccncc4)cc3[nH]1)O2	-31	0	17	0	x	x
Cc1ccc(S(=O)(=O)N(C)CC(=O)Nc2ccc(C(N)=O)cc2)cc1	-9	0	21	-1	x	x
O=C1COc2cc(S(=O)(=O)CCC(=O)N3CCCCCC3)ccc2N1	4	0	8	5.1*	1	-3
CSc1nsc(SC)c1NC(=O)OCC1CCCO1 (stereo not drawn)	3	0	2	6.6*	0	-2
O=C(Cc1ccccc1)N1N=C(C(F)(F)F)CC1(O)c1ccncc1 (stereo not drawn)	-8	0	8	-1	x	x
CN(c1ccccc1)S(=O)(=O)c1nnc(NC(=O)c2ccccc2F)s1	6	0	9	10*	1	0
